Reference: PubChem BioAssay (EPA / NIEHS)
Active and inactive are the calls of the source. How the source made its calls: active means hit-call score of the fitted dose curve at least 0.9, where 1 is the maximum; inactive means score below 0.9.

Key:
[1] = CCTE_Shafer_MEA_dev_mutual_information_norm: CCTE's Neural Network Formation Assay for Mutual Information Normalization, Shafer Lab (AID 2284091);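 on AC50: mutual information between electrodes summarised as area under curve across four recording days; potency is for a decrease in mutual information relative to DMSO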
Procedure, shortened: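 Developing rat cortical networks on 16-electrode MEA wells are treated throughout formation (DIV 0–12). Shared electrode information is recorded four times, converted to area-under-curve, and fitted for decreases against DMSO vehicle.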

[2] = CCTE_Shafer_MEA_dev_correlation_coefficient_mean: CCTE's Neural Network Formation Assay for Mean Correlation Coefficient, Shafer Lab (AID 2284093);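 on AC50: well mean pairwise spike train correlation integrated as AUC over recording days 5 to 12; potency fitted for loss of correlation relative to DMSO vehicle wells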
Procedure, shortened: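 Extracellular firing from rat cortical networks on 48-well MEAs, DMSO-referenced, negative fitting direction. Compound present from plating to DIV12; mean pairwise correlation per well integrated over DIV5–12 recordings by trapezoidal AUC.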

[3] = CCTE_Mundy_HCI_Cortical_Synap_Neur_Matur_NeuriteSpotCountPerNeuriteLength: CCTE's Synaptogenesis and Neurite Maturation Assay in rat cortical cells for Neurite Spot Count per Neurite Length, Mundy Lab (AID 2284210)
Procedure, shortened: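 Primary rat cortical neurons, compound exposure DIV 7–12, 288.33 h endpoint. Hoechst, anti-MAP2 and anti-synaptophysin labelling; neurite-associated puncta per neurite length scored by automated imaging relative to DMSO controls.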

[4] = CCTE_Mundy_HCI_Cortical_Synap_Neur_Matur_BPCount: CCTE's Synaptogenesis and Neurite Maturation Assay in rat cortical cells for Branch Point Count, Mundy Lab (AID 2284211)
Description: CCTE_Mundy_HCI_Cortical_Synap&Neurite_Matur is a multiplexed, cell-based-readout assay that uses rat primary cortical cells with measurements taken at 288.33 hours after chemical dosing in a microplate: 96-well plate.CCTE_Mundy_HCI_Cortical_Synap_Neur_Matur_BPCount is one of eight components of the CCTE_Mundy_HCI_Cortical_Synap&Neurite_Matur assay. It measures synaptogenesis and neurite maturation related to number of branch points using High Content Imaging of fluorescently labelled markers.[…] Using a type of morphology reporter, loss -of-signal activity can be used to understand developmental effects.
Cells are plated onto 96 well plates and allowed 2 hr for attachment to the substrate. At days in vitro (DIV) 5, Cytosine Arabinoside (AraC) is added to arrest glial cell growth. Chemicals are dosed and a media change is performed at DIV 7 of differentiation and is continued through DIV 12 when the experiment is terminated. Cells are fixed with […] and Hoechst Dye. Cells are stained using Millipore Mouse anti-MAP2MAB3418 (1:800) and Millipore Rabbit anti-Synaptophysinsc-1750 (1:250) primary antibodies and Alexa Fluor-488 goat anti-mouse and AlexaFluor-546 goat anti-rabbit secondary antibodies to label neuronal cell nuclei, synapses and neurites. A Cellomics ArrayScan VTi HCS Reader is used for automated image acquisition and analysis of neurite outgrowth.

[5] = CCTE_Mundy_HCI_Cortical_NOG_NeuriteCount: CCTE's Neurite Outgrowth Assay in rat cortical cells for Neurite Count, Mundy Lab (AID 2284212);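 further: cells fixed about two days after chemical exposure began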
Procedure, shortened: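 Neurite number per cell from high-content imaging of betaIII-tubulin immunostaining, with Hoechst nuclear counterstain.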

[6] = CCTE_Mundy_HCI_Cortical_NOG_NeuriteLength: CCTE's Neurite Outgrowth Assay in rat cortical cells for Neurite Length, Mundy Lab (AID 2284213);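 on AC50: neurites imaged about 48 to 50 h after chemical exposure began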
Procedure, shortened: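 Neurite length was read by high-content imaging of βIII-tubulin-labelled neurites in rat primary cortical cultures. Activity was fitted relative to DMSO.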

[7] = CCTE_Mundy_HCI_Cortical_Synap_Neur_Matur_NeuriteLength: CCTE's Synaptogenesis and Neurite Maturation Assay in rat cortical cells for Neurite Length, Mundy Lab (AID 2284214)
Procedure, shortened: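 Neurite length in rat primary cortical cultures is imaged after MAP2, synaptophysin and Hoechst staining. Dosing starts DIV 7, ending DIV 12; DMSO serves as negative control and baseline.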

[8] = IUF_NPC1b_proliferation_BrdU_72hr: Leibniz Research Institute for Environmental Medicine (IUF) 72-hour Neural Progenitor Cell Bromodeoxyuridine (BrdU) Proliferation Assay (NPC1b) (AID 2284207)
Procedure, shortened: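 Proliferation of primary human neural progenitor cells: 72 h compound treatment at 37C, 5% CO2, pH 7.2-7.6, in EGF/FGF-containing medium. Readout is BrdU uptake (last 16 h) by chemiluminescent ELISA, normalised to DMSO.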

[9] = IUF_NPC1a_proliferation_area_72hr: Leibniz Research Institute for Environmental Medicine (IUF) 72-hour Neural Progenitor Cell Proliferation Area Assay (NPC1a) (AID 2284208)
Procedure, shortened: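 Read-out: increase in sphere area over 72 h by automated phase-contrast imaging, fitted in positive direction versus DMSO baseline. One hNPC sphere (0.25-0.35 mm) per well in EGF/FGF medium; growth-factor withdrawal served as positive control.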

[10] = IUF_NPC1_viability_72hr: Viability Assessment at 72 hours in the Leibniz Research Institute for Environmental Medicine (IUF) Neural Progenitor Cell Proliferation Assay (NPC1) (AID 2284209)
Procedure, shortened: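 Each well receives one 0.3 mm progenitor sphere from fetal brain cortex; test chemical is added at plating and left three days. Viability comes from alamar blue fluorescence, multiplexed with LDH and BrdU readouts in the same well.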

Measured: AC50

CC/C(=C(/CC)c1ccc(O)cc1)c1ccc(O)cc1
inactive: [3]
active: [1] 0.864 µM | [2] 5.98 µM | [4] 8.64 µM | [5] 22.6 µM | [6] 23.7 µM | [7] 9.46 µM

Clc1ccccc1C(c1ccccc1)(c1ccccc1)n1ccnc1
inactive: [1] | [2]

CN1C(=O)CC[C@H]1c1cccnc1
not listed: [8] | [9] | [10]
inactive: all other assays above

O=C1O[C@H]([C@@H](O)CO)C(O)=C1O
active: [8] 0.215 µM
inactive: all other assays above

Oc1ccccc1
not listed: [8] | [9] | [10]
inactive: all other assays above

CC(C)(c1cc(Br)c(O)c(Br)c1)c1cc(Br)c(O)c(Br)c1
inactive: [1] | [2] | [8] | [9] | [10]

c1ccc2ccccc2c1
inactive: [1] | [2]
